Laboratory results from PubChem BioAssay (Tox21).
Where “and” joins values, the source holds several entries; their conditions need not be identical. Equal entries are not always repeated. Records with an inconclusive call do not appear. Where a call stands in place of a potency, no number is given. Some compounds were tested as several samples or in several runs, with calls that do not always agree. Calls of active or inactive are those of the source. Calls come from the whole dose curve; as a rule, active = well fitted curve in the direction sought with a large enough effect in the repeat runs; inconclusive = weak or mixed curves; inactive = no such curve, though single readings can be large; an effect the other way counts as inactive or inconclusive.

How the values were obtained:
[1] = Caspase-3/7 induction in HepG2 cells by small molecules, qHTS assay (AID 1346978); note: nearly all actives have a fitted effect of over 15% in size
Summary of the method: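 Wild-type HepG2 cells (2,000/well) were settled 5 h at 37 C, 5% CO2, then exposed to compounds in DMSO for 17 h. Caspase-3/7 activity was read by luminescence 30 min after adding Caspase-Glo 3/7 reagent at room temperature.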

[2] = Caspase-3/7 induction in CHO-K1 cells by small molecules, qHTS cell viability counter screen (AID 1346979); note: nearly all actives have a fitted effect of over 35% in size; note: potency is the fitted concentration of half-maximal effect
Summary of the method: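 Cells (CHO-K1, wild type) are plated at 1,500 per well and incubated 5hr. Test compounds in DMSO are then pinned in, followed by 16hr at 37C and 5% CO2. Viability is read by CellTiter-Fluor fluorescence after 1hr.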

[3] = Caspase-3/7 induction in CHO-K1 cells by small molecules, qHTS assay (AID 1346980); note: nearly all actives have a fitted effect of over 15% in size
Summary of the method: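 Wild-type cells were seeded at 1,500 per well and settled 5 hr at 37 C, 5% CO2, then exposed to DMSO-dissolved compounds for 17 hr. Caspase-Glo 3/7 reagent was added, and luminescence was read after 30min at room temperature.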

[4] = Caspase-3/7 induction in HepG2 cells by small molecules, qHTS cell viability counter screen (AID 1346981); note: nearly all actives have a fitted effect of over 30% in size; note: potency is the fitted concentration of half-maximal effect
Summary of the method: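 Counter screen for cytotoxicity: HepG2 exposed 16 hr to compounds, then CellTiter-Fluor viability signal (fluorescence, 1 hr reagent incubation).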

[5] = biological target: Nuclear receptor subfamily 1 group I member 2 (Homo sapiens) (UniProt O75469); assay: Human pregnane X receptor (PXR) small molecule agonists, qHTS assay (AID 1346982); note: nearly all actives have a fitted effect of over 35% in size; note: potency is the fitted concentration of half-maximal effect
Summary of the method: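 Luminescence (ONE-Glo, 30 min RT) after 24 hr compound exposure of PXR-Luc HepG2 cells; cells rested 5 hr post-plating in 5% charcoal-stripped FBS medium.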

[6] = biological target: Nuclear receptor subfamily 1 group I member 2 (Rattus norvegicus) (UniProt Q9R1A7); assay: Rat pregnane X receptor (rPXR) activation by small molecules, qHTS assay (AID 1346983); conditions: rPXR luciferase reporter cells, One-Glo luminescence, 24 h; max activation: stronger effect = higher value; note: nearly all actives have a fitted effect of over 20% in size
Summary of the method: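 Cell-based rPXR luciferase reporter assay, 2,000 cells per well, rested 5hr at 37 C before compound addition in DMSO, then 24 hr at 37 C. One-Glo reagent was added and luminescence read after 30 min at room temperature.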

[7] = biological target: Nuclear receptor subfamily 1 group I member 2 (Homo sapiens) (UniProt O75469); assay: CYP3A4 induction through human pregnane X receptor (PXR) by small molecules, qHTS assay (AID 1346984); note: nearly all actives have a fitted effect of over 40% in size
Summary of the method: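 DPX-2 reporter cells; 24h cpd, 37C; Luciferin-IPA 3uM final x3h; One-Glo 30 min RT; lumi read.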

[8] = biological target: Nuclear receptor subfamily 1 group I member 2 (Homo sapiens) (UniProt O75469); assay: Human pregnane X receptor (PXR) activation by small molecules, qHTS assay (AID 1346985); note: nearly all actives have a fitted effect of over 40% in size
Summary of the method: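 DPX-2 cells (HepG2 co-transfected with a PXR response element and a CYP3A4-promoter luciferase construct) were seeded at 2,000 per well, rested 5 hr at 37C, then exposed to DMSO-dissolved compounds for 24 hr. Activation was read as luciferase luminescence.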

[9] = biological target: Cytochrome P450 2D6 (Homo sapiens) (UniProt P10635); assay: Cytochrome P450 Family 2 Subfamily D Member 6 (CYP2D6) small molecule antagonists: luciferase reporter qHTS assay (AID 1671196); note: nearly all actives have a fitted effect of over 50% in size; note: potency is the fitted concentration of half-maximal effect
Summary of the method: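 Inhibition of CYP2D6 was gauged by loss of luminescence, since light produced tracks the luciferin generated from a proluciferin substrate. A 10 min room-temperature preincubation preceded 1 h NADPH-supported turnover.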

[10] = biological target: Cytochrome P450 2C19 (Homo sapiens) (UniProt P33261); assay: Cytochrome P450 Family 2 Subfamily C Member 19 (CYP2C19) small molecule antagonists: luciferase reporter qHTS assay (AID 1671197); note: nearly all actives have a fitted effect of over 65% in size; note: potency is the fitted concentration of half-maximal effect
Summary of the method: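 Light output is proportional to CYP2C19 activity: proluciferin substrate is converted to luciferin, then detected by a luciferin detection reagent that also stops the 1 h, 37C NADPH-driven reaction. Ketoconazole serves as positive control.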

[11] = biological target: Cytochrome P450 2C9 (Homo sapiens) (UniProt P11712); assay: Cytochrome P450 Family 2 Subfamily C Member 9 (CYP2C9) small molecule antagonists: luciferase reporter qHTS assay (AID 1671198); note: nearly all actives have a fitted effect of over 50% in size; note: potency is the fitted concentration of half-maximal effect
Summary of the method: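 CYP2C9 activity was measured with a P450-Glo proluciferin substrate. Enzyme–substrate mix was held with compound for 10 min at room temperature, then NADPH regeneration solution was added for 1 h at 37C. Luciferin product was read as luminescence.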

[12] = biological target: Cytochrome P450 1A2 (Homo sapiens) (UniProt P05177); assay: Cytochrome P450 Family 1 Subfamily A Member 2 (CYP1A2) small molecule antagonists: luciferase reporter qHTS assay (AID 1671199); note: nearly all actives have a fitted effect of over 50% in size; note: potency is the fitted concentration of half-maximal effect
Summary of the method: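 Signal from luciferin formed by CYP1A2 from a proluciferin substrate is read as luminescence, expressed in relative luminescence units. Compounds sit with enzyme 10 min, NADPH-driven reaction runs 1 h, all at room temperature.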

[13] = biological target: Voltage-gated inwardly rectifying potassium channel KCNH2 (Homo sapiens) (UniProt Q12809); assay: Human Ether-a-go-go-Related Gene (hERG) channel small molecule antagonists: fluorescence cell-based qHTS assay (AID 1671200);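 note: hERG-expressing U2OS cells given a thallium stimulus after FluxOR II dye loading; series mostly up to about 77 µM; nearly all actives have a fitted effect of over 50% in size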
Summary of the method: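 Channel function was assessed by thallium flux. Cells seeded the previous day and kept at 37 C took up FluxOR II dye over 1 h in the dark at room temperature, then sat another 10 min before stimulation.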

[14] = biological target: Cytochrome P450 3A4 (Homo sapiens) (UniProt P08684); assay: Cytochrome P450 Family 3 Subfamily A Member 4 (CYP3A4) small molecule antagonists: luciferase reporter qHTS assay (AID 1671201)
Summary of the method: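 Compounds in DMSO were pin-transferred onto CYP3A4 enzyme-substrate mix and held 10 min at room temperature. NADPH regenerating solution started the reaction for 1 h; luciferin detection reagent stopped it, and luminescence was read after 20 min.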

Chain of Cytochrome P450 2D6 (Homo sapiens) (P10635 whole entry, looked up): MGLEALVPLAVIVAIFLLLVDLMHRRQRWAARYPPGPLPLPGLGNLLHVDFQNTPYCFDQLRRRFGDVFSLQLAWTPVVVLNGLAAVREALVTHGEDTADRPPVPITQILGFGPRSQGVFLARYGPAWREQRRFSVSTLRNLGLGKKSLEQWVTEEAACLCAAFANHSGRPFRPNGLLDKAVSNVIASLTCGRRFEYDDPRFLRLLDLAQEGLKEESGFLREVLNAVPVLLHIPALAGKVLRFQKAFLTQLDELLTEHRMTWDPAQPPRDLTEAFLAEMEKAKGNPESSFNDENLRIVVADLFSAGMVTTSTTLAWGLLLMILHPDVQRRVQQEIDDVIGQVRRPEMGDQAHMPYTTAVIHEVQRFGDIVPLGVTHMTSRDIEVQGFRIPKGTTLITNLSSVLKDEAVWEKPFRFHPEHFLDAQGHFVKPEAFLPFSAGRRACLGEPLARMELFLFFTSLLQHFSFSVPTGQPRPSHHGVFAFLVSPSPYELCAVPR
Chain of Voltage-gated inwardly rectifying potassium channel KCNH2 (Homo sapiens) (Q12809 whole entry, looked up): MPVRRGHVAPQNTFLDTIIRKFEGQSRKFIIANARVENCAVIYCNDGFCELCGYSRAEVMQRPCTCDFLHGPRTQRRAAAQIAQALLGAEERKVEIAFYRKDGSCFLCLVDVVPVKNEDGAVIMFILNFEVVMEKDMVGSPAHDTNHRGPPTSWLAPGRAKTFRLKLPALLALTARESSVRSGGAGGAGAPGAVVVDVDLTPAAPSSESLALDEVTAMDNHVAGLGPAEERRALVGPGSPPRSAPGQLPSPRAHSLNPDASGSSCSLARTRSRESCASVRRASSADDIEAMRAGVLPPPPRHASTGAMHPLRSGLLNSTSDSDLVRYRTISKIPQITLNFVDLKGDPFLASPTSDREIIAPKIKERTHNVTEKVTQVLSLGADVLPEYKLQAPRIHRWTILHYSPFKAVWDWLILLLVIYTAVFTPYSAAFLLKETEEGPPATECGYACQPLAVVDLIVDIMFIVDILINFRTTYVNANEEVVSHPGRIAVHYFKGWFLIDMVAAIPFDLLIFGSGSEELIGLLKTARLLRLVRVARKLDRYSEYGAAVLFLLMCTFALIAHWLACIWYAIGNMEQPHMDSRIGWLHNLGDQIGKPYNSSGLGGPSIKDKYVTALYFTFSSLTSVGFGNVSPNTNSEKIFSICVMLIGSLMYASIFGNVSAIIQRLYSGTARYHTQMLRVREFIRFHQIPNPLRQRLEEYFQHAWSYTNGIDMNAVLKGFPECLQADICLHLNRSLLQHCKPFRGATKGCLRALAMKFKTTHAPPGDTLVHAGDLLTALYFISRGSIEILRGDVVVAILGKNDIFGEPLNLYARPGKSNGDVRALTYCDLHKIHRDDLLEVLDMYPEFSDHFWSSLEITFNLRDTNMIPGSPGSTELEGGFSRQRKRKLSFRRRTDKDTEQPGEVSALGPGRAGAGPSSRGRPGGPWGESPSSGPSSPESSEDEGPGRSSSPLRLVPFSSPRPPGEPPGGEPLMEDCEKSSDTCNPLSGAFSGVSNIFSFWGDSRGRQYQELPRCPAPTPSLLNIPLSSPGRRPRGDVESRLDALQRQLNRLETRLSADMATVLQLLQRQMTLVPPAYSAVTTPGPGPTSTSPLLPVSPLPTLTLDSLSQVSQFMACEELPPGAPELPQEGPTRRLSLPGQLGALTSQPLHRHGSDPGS
Chain of Nuclear receptor subfamily 1 group I member 2 (Rattus norvegicus) (Q9R1A7 whole entry, looked up): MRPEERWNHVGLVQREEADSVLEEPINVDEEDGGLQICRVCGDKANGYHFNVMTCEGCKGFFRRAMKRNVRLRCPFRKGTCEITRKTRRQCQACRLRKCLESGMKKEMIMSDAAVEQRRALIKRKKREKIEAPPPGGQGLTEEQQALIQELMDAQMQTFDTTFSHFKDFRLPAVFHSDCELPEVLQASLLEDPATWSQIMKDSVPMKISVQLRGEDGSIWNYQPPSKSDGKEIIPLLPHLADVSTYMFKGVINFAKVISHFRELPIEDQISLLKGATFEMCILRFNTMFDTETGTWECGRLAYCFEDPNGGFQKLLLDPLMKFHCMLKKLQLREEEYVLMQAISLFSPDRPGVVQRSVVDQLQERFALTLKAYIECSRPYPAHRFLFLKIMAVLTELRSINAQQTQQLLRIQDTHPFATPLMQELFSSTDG
Chain of Cytochrome P450 2C19 (Homo sapiens) (P33261 whole entry, looked up): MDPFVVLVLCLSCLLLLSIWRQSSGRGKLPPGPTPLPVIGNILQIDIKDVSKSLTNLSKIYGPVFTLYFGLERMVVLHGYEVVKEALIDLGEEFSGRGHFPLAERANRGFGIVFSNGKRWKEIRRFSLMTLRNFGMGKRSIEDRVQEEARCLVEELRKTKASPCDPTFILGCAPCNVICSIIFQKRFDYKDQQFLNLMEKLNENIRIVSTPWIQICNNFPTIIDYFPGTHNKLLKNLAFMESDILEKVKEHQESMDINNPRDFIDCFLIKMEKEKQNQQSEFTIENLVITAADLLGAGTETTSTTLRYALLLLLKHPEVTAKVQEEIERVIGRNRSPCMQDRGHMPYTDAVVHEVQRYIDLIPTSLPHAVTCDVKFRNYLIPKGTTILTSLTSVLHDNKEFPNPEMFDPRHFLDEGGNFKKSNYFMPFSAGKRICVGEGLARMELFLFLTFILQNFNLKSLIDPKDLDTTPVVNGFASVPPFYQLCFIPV
Chain of Cytochrome P450 2C9 (Homo sapiens) (P11712 whole entry, looked up): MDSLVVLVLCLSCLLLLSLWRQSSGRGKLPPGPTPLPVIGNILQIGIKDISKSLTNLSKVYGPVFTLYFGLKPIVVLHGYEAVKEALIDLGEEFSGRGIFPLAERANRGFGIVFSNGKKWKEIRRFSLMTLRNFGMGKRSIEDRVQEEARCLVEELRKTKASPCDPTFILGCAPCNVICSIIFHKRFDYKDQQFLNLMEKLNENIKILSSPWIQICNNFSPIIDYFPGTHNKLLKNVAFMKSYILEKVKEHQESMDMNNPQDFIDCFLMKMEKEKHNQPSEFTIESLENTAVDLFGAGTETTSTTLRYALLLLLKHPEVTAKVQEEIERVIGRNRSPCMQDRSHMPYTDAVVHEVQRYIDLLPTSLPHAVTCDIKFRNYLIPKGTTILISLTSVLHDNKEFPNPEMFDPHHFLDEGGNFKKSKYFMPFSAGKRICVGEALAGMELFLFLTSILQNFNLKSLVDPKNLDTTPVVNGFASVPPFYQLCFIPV
Chain of Nuclear receptor subfamily 1 group I member 2 (Homo sapiens) (O75469 whole entry, looked up): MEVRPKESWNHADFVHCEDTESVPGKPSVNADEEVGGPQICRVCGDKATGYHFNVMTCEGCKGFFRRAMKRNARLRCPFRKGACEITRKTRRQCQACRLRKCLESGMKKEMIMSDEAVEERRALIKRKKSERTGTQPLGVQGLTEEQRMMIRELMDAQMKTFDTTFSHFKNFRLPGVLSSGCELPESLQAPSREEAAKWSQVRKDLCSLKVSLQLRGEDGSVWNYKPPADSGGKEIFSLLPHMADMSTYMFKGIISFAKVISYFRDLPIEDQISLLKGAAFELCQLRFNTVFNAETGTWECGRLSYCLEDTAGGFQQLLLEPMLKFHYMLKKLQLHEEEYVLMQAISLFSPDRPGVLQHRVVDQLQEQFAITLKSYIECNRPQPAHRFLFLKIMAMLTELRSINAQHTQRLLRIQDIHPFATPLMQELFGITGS
Chain of Cytochrome P450 1A2 (Homo sapiens) (P05177 whole entry, looked up): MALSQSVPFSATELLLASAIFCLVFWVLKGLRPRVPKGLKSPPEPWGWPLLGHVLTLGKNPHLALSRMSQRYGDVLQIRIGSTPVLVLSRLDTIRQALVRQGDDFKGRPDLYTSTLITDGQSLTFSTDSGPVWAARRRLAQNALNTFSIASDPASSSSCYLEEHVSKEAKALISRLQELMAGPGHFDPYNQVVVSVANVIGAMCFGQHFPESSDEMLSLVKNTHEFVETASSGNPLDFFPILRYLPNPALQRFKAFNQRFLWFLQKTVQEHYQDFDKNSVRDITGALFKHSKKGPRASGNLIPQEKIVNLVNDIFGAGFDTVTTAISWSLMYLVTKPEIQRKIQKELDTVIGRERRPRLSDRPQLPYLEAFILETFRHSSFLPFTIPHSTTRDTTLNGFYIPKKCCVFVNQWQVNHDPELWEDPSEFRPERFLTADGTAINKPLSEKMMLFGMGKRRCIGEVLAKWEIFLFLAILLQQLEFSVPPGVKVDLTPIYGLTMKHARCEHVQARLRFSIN
Chain of Cytochrome P450 3A4 (Homo sapiens) (P08684 whole entry, looked up): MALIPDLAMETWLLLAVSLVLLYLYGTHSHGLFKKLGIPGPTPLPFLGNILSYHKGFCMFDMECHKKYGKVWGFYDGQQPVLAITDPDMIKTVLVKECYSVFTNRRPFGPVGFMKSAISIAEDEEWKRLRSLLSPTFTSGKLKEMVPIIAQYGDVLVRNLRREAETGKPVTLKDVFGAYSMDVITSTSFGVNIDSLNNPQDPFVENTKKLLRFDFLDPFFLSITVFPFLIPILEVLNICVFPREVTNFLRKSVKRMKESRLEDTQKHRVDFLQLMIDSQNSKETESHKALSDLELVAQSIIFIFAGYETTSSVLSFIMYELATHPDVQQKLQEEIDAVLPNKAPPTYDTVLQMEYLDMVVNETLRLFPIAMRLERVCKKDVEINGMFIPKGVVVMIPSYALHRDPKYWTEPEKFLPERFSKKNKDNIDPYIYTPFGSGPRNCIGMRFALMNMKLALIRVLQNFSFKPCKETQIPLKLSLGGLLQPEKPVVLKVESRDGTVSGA

SMILES	Potency [1]	Potency [2]	Potency [3]	Potency [4]	Potency [5]	max activation [6]	Potency [7]	outcome [8]	Potency [9]	Potency [10]	Potency [11]	Potency [12]	Potency [13]	Potency [14]
CN(C)C(=O)Nc1ccc(Cl)c(Cl)c1	inactive	inactive	inactive	inactive	60.9 µM (active) and 48.6 µM (active) and inactive	-0.866% (inactive)	inactive	inactive	31.6 µM (active) and inactive	39.8 µM (active) and 71 µM (active) and inactive	inactive	794 nM (active) and 1.42 µM (active) and 645 nM (active)	inactive	inactive
CS(=O)(=O)OCCCCOS(C)(=O)=O	inactive	inactive	inactive	inactive	inactive	-4.1% (inactive)	inactive	inactive	35.7 µM (active)	56.6 µM (active) and inactive	inactive	inactive	inactive	inactive
O=c1[nH]cnc2c1ncn2[C@H]1CC[C@@H](CO)O1	inactive	inactive	inactive	inactive	inactive	0.0547% (inactive)	inactive	inactive	inactive	inactive	inactive	inactive	inactive	inactive
Cc1cn([C@H]2C=C[C@@H](CO)O2)c(=O)[nH]c1=O	inactive	inactive	inactive	inactive	inactive	-2.07% (inactive)	inactive	inactive	inactive	inactive	inactive	inactive	inactive	inactive
CC(=O)CCC(=O)O	inactive	inactive	inactive	inactive	inactive	-1.2% (inactive)	inactive	inactive	inactive	inactive	inactive	inactive	inactive	–
O=C1OC2(c3ccccc31)c1cc(Br)c(O)c(Br)c1Oc1c2cc(Br)c(O)c1Br	inactive	6.2 µM (active) and 22.3 µM (active) and 11.9 µM (active)	inactive	6.2 µM (active) and 19.9 µM (active) and 10.6 µM (active)	inactive	-7.26% (inactive)	inactive	inactive	inactive	20.3 µM (active) and inactive	5.1 µM (active) and 9.19 µM (active) and 7.76 µM (active)	29.1 µM (active)	inactive	inactive
O=C1O[C@H]([C@@H](O)CO)C(O)=C1O	inactive	inactive	inactive	inactive	inactive	-0.298% (inactive) and -0.0182% (inactive)	inactive	inactive	inactive	inactive	inactive	inactive and 19.5 µM (active)	inactive	inactive
CN(C)CCOC(c1ccccc1)c1ccccc1	inactive	inactive	inactive	inactive	54.8 µM (active) and inactive	–	–	–	–	–	–	–	–	–
O=C(O)CC(O)C(=O)O (stereo not given)	inactive	inactive	inactive	inactive	inactive	-2.6% (inactive)	–	inactive	inactive	–	inactive	inactive and 35.6 µM (active)	inactive	inactive
O=S1(=O)OC(c2ccc(O)cc2)(c2ccc(O)cc2)c2ccccc21	inactive	30.6 µM (active) and 13.3 µM (active)	inactive	34.4 µM (active) and 48.6 µM (active) and 15 µM (active)	inactive	1.08% (inactive)	inactive	inactive	inactive	inactive and 50.2 µM (active)	3.17 µM (active) and 3.56 µM (active) and 2.45 µM (active)	25.2 µM (active) and 39.9 µM (active)	inactive	inactive
CC(O)(P(=O)(O)O)P(=O)(O)O	inactive	inactive	inactive	inactive	inactive	-1.65% (inactive)	inactive	inactive	inactive	inactive	inactive	–	inactive	inactive
O=C1c2c(O)cccc2Cc2cccc(O)c21	inactive	inactive	inactive	inactive	inactive	-3.04% (inactive)	inactive	inactive	inactive	inactive	inactive	inactive	inactive	inactive
